# Assay results published in PubChem BioAssay (Tox21).
# Several values for one entry are separate records, joined by “and”; a condition that tells them apart may be missing. Equal entries are not always repeated. Inconclusive results are not listed. A structure can be active in one record and inactive in another. Activity calls are given as the source filed them. Calls come from the whole dose curve; as a rule, active = well fitted curve in the direction sought with a large enough effect in the repeat runs; inconclusive = weak or mixed curves; inactive = no such curve, though single readings can be large; an effect the other way counts as inactive or inconclusive.
# Tested on: not listed separately
# Experiment: qHTS assay to identify small molecule antagonists of the estrogen receptor alpha (ER-alpha) signaling pathway using the BG1 cell line in the presence of 0.1 nM 17-beta-estradiol - cell viability counter screen (AID 1259241); note: nearly all actives have a fitted effect of over 40% in size; note: potency is the fitted concentration of half-maximal effect
# Details: VM7Luc4E2 (BG1) viability, CellTiter-Fluor protease, 22 h, 0.1 nM estradiol agonist added; series mostly up to 92.4 µM; activity change, negative = cytotoxicity: at the top concentration
# In short: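 Viability in VM7Luc4E2 cells after 22 hr compound exposure under 0.1 nM 17beta-estradiol stimulation, by CellTiter-Fluor.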
# % is set by controls: 0 for no effect and ±100 for the full control effect.
SMILES,"activity change, negative = cytotoxicity",Potency
CSC(=O)c1c(C(F)F)nc(C(F)(F)F)c(C(=O)SC)c1CC(C)C,0.15% (inactive),
CN(C)c1ccc(N)cc1,,47.4 µM (active)
C[C@H]1[C@H](c2ccc(Cl)cc2)SC(=O)N1C(=O)NC1CCCCC1,-19% (inactive),
CNC(C)(C)Cc1ccccc1,-6.09% [at 42.5 µM] (inactive),
CCN(CC)CCN1C(=O)CN=C(c2ccccc2F)c2cc(Cl)ccc21,-14.6% [at 42.5 µM] (inactive),
CC(=O)C(Cl)C(=O)N(C)C (stereo not given),0.215% (inactive),
CCC(C)Nc1c([N+](=O)[O-])cc(C(C)(C)C)cc1[N+](=O)[O-] (stereo not given),0.504% (inactive),
CCn1cc[n+](C)c1 (tested in a mixture with another compound),7.39% (inactive),
CCC1COC(Cn2cncn2)(c2ccc(Cl)cc2Cl)O1 (stereo not given),1.19% (inactive),
O=[N+]([O-])c1ccc(CCl)cc1,6.61% (inactive),
CC(C)N(C(=O)SC/C(Cl)=C/Cl)C(C)C,0% (inactive),
O.O.O.O=C([O-])[C@H]([O-])[C@@H]([O-])C(=O)[O-].O=C([O-])[C@H]([O-])[C@@H]([O-])C(=O)[O-].[K+].[K+].[Sb+3].[Sb+3],,48.8 µM (active)
c1ccc(Nc2ccc(Nc3ccccc3)cc2)cc1,-12.3% (inactive),
COc1ccc(Cc2nccc3cc(OC)c(OC)cc23)cc1OC,-24% [at 42.5 µM] (inactive),
CCCCCCC[CH2][Sn]([Cl])([Cl])[CH2]CCCCCCC,7.15% (inactive),
CC(C)N(C(=O)CCl)c1ccccc1,-14.2% (inactive),
N#Cc1ccc(N(CC(N)=O)CC(F)(F)F)cc1C(F)(F)F,-1.41% (inactive),
Oc1cccc(Cl)c1Cl,-7.48% (inactive),
ClC1=C(Cl)[C@]2(Cl)[C@@H]3[C@H]4C[C@H]([C@@H]5O[C@H]45)[C@@H]3[C@@]1(Cl)C2(Cl)Cl,-0.572% (inactive),
CC(=O)[O-].CC(=O)[O-].CC(=O)[O-].[Sb+3],-1.06% [at 3.27 µM] (inactive),

# Tested on: not listed separately
# Experiment: qHTS assay to identify small molecule antagonists of the androgen receptor (AR) signaling pathway using the MDA cell line in the presence of 0.5 nM R1881 - cell viability counter screen (AID 1259242); note: nearly all actives have a fitted effect of over 45% in size
# Details: MDA-kb2 viability, CellTiter-Fluor protease fluorescence, 16 h; series mostly up to 92.4 µM; viability change, negative = cytotoxic: at the top concentration
# In short: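 Cytotoxicity toward MDA-kb2 cells is measured by CellTiter-Fluor live-cell protease fluorescence after 16 hr compound exposure at 37C in the presence of 0.5 nM R1881 stimulator.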
row,SMILES,"viability change, negative = cytotoxic"
1,O=c1c2ccccc2c(=O)c2c1cc(Cl)c1[nH]c3c([nH]c12)c(Cl)cc1c(=O)c2ccccc2c(=O)c13,1.14% (inactive)
2,CCC(C)Br (stereo not given),0.253% (inactive)
3,CC(=O)[O-].CC(=O)[O-].CC(=O)[O-].[Cr+3],1.05% (inactive)
4,CCCCON=O,7.67% (inactive)
5,CC(=O)[O-].CC(=O)[O-].O.O.[Zn+2],4.72% (inactive)
6,CN1C(=O)[C@@H](NC(=O)c2cc3ccccc3[nH]2)N=C(c2ccccc2)c2ccccc21,-3.72% [at 42.5 µM] (inactive)
7,[Cl-].[Cl-].[Cl-].[Yb+3],1.92% (inactive)
8,CNC(C)(C)Cc1ccccc1,3.22% [at 42.5 µM] (inactive)
9,CCn1cc[n+](C)c1 (tested in a mixture with another compound),-1.16% (inactive)
10,CC(=O)[O-].CC(=O)[O-].CC(=O)[O-].[Sb+3],2.35% [at 3.26 µM] (inactive)

# Molecular target: Androgen receptor (Homo sapiens) (UniProt P10275)
# Experiment: qHTS assay to identify small molecule antagonists of the androgen receptor (AR) signaling pathway using the MDA cell line in the presence of 0.5 nM R1881 (AID 1259243); note: nearly all actives have a fitted effect of over 50% in size; note: potency is the fitted concentration of half-maximal effect
# Details: MDA-kb2 MMTV-luciferase, R1881 0.5 nM, 16 h; series mostly up to 92.4 µM; activity, negative = inhibition: at the top concentration
# In short: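 Steps: seed MDA-kb2 cells, incubate 5 hr at 37C; pin-transfer compounds in DMSO; add R1881 to 0.5 nM final; incubate 16 hr; add ONE-Glo, wait 30 min at room temperature; read luminescence.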
# Sequence of Androgen receptor (Homo sapiens) (P10275 whole entry, looked up): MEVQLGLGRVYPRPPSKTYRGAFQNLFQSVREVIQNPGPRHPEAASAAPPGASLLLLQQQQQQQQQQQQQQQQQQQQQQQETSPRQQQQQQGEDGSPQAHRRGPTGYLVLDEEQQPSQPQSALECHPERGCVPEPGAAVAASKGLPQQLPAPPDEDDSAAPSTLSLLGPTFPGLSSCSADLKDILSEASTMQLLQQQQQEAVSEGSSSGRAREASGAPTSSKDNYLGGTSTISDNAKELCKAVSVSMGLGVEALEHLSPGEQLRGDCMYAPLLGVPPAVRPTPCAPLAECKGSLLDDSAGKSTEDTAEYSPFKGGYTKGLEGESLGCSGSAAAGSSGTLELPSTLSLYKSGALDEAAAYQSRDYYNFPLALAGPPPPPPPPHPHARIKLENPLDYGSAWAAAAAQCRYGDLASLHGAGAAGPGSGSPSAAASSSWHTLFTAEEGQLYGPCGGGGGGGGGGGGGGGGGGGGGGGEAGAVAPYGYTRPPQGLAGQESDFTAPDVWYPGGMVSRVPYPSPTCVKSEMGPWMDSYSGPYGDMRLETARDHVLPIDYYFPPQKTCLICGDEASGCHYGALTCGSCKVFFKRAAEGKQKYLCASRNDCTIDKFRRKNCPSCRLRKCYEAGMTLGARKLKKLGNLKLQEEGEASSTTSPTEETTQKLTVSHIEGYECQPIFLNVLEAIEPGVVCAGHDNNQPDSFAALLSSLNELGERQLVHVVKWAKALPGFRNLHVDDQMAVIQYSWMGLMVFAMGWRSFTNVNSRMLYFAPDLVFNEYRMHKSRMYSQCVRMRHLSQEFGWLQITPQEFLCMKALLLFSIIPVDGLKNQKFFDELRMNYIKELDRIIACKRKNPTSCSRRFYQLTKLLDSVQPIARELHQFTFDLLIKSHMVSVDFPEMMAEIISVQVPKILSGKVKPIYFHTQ
SMILES,"activity, negative = inhibition",Potency
C[C@@H]1CC2=CC(=O)CC[C@@H]2[C@H]2CC[C@@]3(C)[C@@H](CC[C@]3(C)O)[C@@H]21,14.1% [at 42.5 µM] (inactive),
CCNS(=O)(=O)C(F)(F)C(F)(F)C(F)(F)C(F)(F)C(F)(F)C(F)(F)C(F)(F)C(F)(F)F,-0.232% (inactive),
CC1=C2C[C@H]3[C@@H](CC=C4C[C@@H](O)CC[C@@]43C)[C@@H]2CC[C@]12O[C@@H]1C[C@H](C)CN[C@H]1[C@H]2C,-11.6% [at 42.5 µM] (inactive),
C[C@H]1[C@H](c2ccc(Cl)cc2)SC(=O)N1C(=O)NC1CCCCC1,,48.6 µM (active)
COc1ccc(Cc2nccc3cc(OC)c(OC)cc23)cc1OC,,6.68 µM (active)
CC(C)N(C(=O)CCl)c1ccccc1,,19.3 µM (active)

# Molecular target: Estrogen receptor (Homo sapiens) (UniProt P03372)
# Experiment: qHTS assay to identify small molecule antagonists of the estrogen receptor alpha (ER-alpha) signaling pathway using the BG1 cell line in the presence of 0.1 nM 17-beta-estradiol (AID 1259244); note: nearly all actives have a fitted effect of over 50% in size; note: potency is the fitted concentration of half-maximal effect
# Details: VM7Luc4E2 (BG1) ERE-luciferase, antagonist mode, 0.1 nM E2, 22 h; series mostly up to 92.4 µM; activity change, negative = inhibition: at the top concentration
# In short: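 After 5 days in hormone-depleted medium (charcoal-stripped serum, no phenol red), VM7Luc4E2 cells were seeded, incubated 24 h, then co-treated with compound and 0.1 nM (final) estradiol for 22 h before luminescence detection.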
# Sequence of Estrogen receptor (Homo sapiens) (P03372 whole entry, looked up): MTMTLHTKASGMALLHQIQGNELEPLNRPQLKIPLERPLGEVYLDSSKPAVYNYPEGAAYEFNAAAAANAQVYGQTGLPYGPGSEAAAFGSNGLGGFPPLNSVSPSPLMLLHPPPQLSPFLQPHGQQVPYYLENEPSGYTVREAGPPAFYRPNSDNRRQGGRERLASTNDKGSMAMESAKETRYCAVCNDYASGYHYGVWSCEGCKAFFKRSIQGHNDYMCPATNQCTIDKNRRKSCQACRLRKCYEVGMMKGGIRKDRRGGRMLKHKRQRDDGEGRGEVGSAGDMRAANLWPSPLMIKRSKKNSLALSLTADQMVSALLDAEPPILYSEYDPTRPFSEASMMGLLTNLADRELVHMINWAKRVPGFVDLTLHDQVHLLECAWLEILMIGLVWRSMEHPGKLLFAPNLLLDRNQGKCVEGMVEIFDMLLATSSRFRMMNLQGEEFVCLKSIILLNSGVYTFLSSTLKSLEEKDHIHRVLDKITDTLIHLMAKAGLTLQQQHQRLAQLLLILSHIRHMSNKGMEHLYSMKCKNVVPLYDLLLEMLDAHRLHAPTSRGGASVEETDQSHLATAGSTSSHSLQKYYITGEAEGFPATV
SMILES,Potency,"activity change, negative = inhibition"
CCCCCCCCCCCCCCn1cc[n+](C)c1,612 nM (active) and 761 nM (active) and inactive,
CC(Cc1ccc(OCC(=O)O)cc1)NCC(O)c1csc(C(F)(F)F)n1 (stereo not given),,-16.7% (inactive)
O=[N+]([O-])c1ccccc1-c1ccccc1,,20.8% (inactive)
CCN(CC)C(=S)S,13.6 µM (active),
Cc1c([N+](=O)[O-])c(C)c([N+](=O)[O-])c(C(C)(C)C)c1[N+](=O)[O-],,-6.3% (inactive)
OCC(Br)CBr (stereo not given),,9.77% (inactive)
[O]=[Cr][O][Cr]=[O],,21% (inactive)
CC1=C2C[C@H]3[C@@H](CC=C4C[C@@H](O)CC[C@@]43C)[C@@H]2CC[C@]12O[C@@H]1C[C@H](C)CN[C@H]1[C@H]2C,,2.33% [at 42.5 µM] (inactive)
Oc1cc(Cl)c(Cl)c(Cl)c1Cl,29.9 µM (active),
CCCCC(CC)COC(=O)c1ccccc1C(=O)OCC(CC)CCCC (stereo not given),,0.57% (inactive)
CSC(=O)c1c(C(F)F)nc(C(F)(F)F)c(C(=O)SC)c1CC(C)C,,-14.2% (inactive)
CN(C)c1ccc(N)cc1,29.9 µM (active),
CCN(CC)CCN1C(=O)CN=C(c2ccccc2F)c2cc(Cl)ccc21,,-3.1% [at 42.5 µM] (inactive)
CC(=O)C(Cl)C(=O)N(C)C (stereo not given),,39.8% (inactive)
CCC(C)Nc1c([N+](=O)[O-])cc(C(C)(C)C)cc1[N+](=O)[O-] (stereo not given),,22.2% (inactive)
O=[N+]([O-])c1ccc(CCl)cc1,,18.7% (inactive)
CC(C)N(C(=O)SC/C(Cl)=C/Cl)C(C)C,,-1.07% (inactive)
O.O.O.O=C([O-])[C@H]([O-])[C@@H]([O-])C(=O)[O-].O=C([O-])[C@H]([O-])[C@@H]([O-])C(=O)[O-].[K+].[K+].[Sb+3].[Sb+3],,-89.2% (inactive)
c1ccc(Nc2ccc(Nc3ccccc3)cc2)cc1,,6.84% (inactive)
CCCCCCC[CH2][Sn]([Cl])([Cl])[CH2]CCCCCCC,,24.1% (inactive)
CC(C)N(C(=O)CCl)c1ccccc1,27.3 µM (active) and 54.5 µM (active),
N#Cc1ccc(N(CC(N)=O)CC(F)(F)F)cc1C(F)(F)F,,-12.9% (inactive)
Oc1cccc(Cl)c1Cl,,0% (inactive)
ClC1=C(Cl)[C@]2(Cl)[C@@H]3[C@H]4C[C@H]([C@@H]5O[C@H]45)[C@@H]3[C@@]1(Cl)C2(Cl)Cl,,-15.8% (inactive)
